Results: PubChem BioAssay (NCATS)
Inconclusive results are not listed. Activity calls are given as the source filed them. Calls follow the shape of the dose curve; as a rule, active = well fitted inhibition curve with a large enough effect; inconclusive = small, poorly fitted or top-dose-only effect; inactive = flat fitted curve, though single readings scatter.

target: Voltage-gated inwardly rectifying potassium channel KCNH2 (Homo sapiens) (UniProt Q12809); assay: qHTS Assay for Small Molecule Inhibitors of the Human hERG Channel Activity (AID 588834); conditions: U2OS BacMam hERG, FluxOR thallium flux fluorescence; series mostly up to 46.1 µM; activity change, negative = inhibition: at the top concentration;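 also: lower thallium flux fluorescence means stronger hERG block; nearly all actives have a fitted effect of over 50% in size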; as to activity change, negative = inhibition: top concentration of the series differs between compounds
Sequence (Q12809 whole entry, looked up): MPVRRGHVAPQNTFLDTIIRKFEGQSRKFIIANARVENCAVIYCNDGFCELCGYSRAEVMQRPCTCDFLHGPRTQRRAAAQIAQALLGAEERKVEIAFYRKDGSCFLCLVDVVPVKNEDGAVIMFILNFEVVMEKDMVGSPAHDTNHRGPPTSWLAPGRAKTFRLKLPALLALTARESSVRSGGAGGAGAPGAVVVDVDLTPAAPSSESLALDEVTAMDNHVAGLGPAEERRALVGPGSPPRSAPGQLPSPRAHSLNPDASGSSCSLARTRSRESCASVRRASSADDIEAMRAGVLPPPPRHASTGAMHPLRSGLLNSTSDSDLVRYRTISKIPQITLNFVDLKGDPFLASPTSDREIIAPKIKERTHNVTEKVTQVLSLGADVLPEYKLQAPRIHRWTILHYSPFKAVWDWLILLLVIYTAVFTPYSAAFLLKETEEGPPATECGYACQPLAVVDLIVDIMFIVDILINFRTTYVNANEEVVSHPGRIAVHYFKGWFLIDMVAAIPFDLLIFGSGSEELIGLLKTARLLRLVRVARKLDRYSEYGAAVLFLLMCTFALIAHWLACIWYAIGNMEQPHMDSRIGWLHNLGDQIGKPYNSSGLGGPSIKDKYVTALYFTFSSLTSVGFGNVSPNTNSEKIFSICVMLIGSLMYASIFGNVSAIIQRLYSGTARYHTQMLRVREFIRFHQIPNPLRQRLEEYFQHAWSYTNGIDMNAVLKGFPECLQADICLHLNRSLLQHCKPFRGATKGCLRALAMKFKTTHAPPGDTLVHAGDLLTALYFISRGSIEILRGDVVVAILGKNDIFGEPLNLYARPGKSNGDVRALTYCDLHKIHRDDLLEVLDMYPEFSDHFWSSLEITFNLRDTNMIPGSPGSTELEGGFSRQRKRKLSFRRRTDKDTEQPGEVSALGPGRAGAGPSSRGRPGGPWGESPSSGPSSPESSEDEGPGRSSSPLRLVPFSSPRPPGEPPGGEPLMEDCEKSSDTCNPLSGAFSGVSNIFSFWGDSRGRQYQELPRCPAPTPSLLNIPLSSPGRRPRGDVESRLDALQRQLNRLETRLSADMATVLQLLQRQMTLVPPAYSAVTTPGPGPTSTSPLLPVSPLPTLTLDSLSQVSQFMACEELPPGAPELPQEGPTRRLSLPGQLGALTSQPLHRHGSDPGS
Source text: NIH Chemical Genomics Center [NCGC]
National Institutes of Environmental Health Sciences [NIEHS]
National Toxicology Program [NTP]
We have developed a 1536-well cell-based assay for quantitative high throughput screening (qHTS) to determine in vitro hERG channel blockage as a measure of cardio toxicity with small molecules. This particular assay uses the U2OS cell line which is derived from human osteosarcoma.
NCGC Assay Protocol Summary:
HERG assay (FluxORTM thallium flux assay) was initially developed by Invitrogen/Molecular Probes, and then miniaturized into 1536-well plate in a homogeneous format by NCGC. This assay measures the activity of potassium channel using thallium dye (FluxOR) flux as surrogate measurement for potassium into the cells with a FDSS-7000 kinetic plate reader (Hamamatsu Corp., Hamamatsu City, Japan). The hERG ion channel is transduced into mammalian cells (U2OS) using a baculovirus (Bacmam) construct harboring the hERG K+ ion channel. So far we screened LOPAC1280 library (Sigma), the NTP collection of 1408 compounds, and the NCGC Pharmaceutical Collection (NPC), in which many well defined HERG blockers are present. The rank order potencies of many of these compounds are similar to that of other HERG assays (membrane potential, Rb+ flux, patch clamp, etc). This quick and homogeneous assay is also found to be sensitive, specific, and robust.
Using the FluxORTM thallium flux assay, the activity of potassium channel using thallium dye (FluxOR) flux as surrogate measurement for potassium into the cells was measured in the U2OS cell line transduced with hERG K+ ion channel using a baculovirus (Bacmam) using Opti-MEM medium (Invitrogen) containing 2% fetal calf serum (FCS, HyCone) following loading buffer addition, compound treatment for around 10 minutes and finally adding stimulation buffer. The assay was performed in black clear Kalypsys 1536-well plates. In the screen, Astemizole was used as positive controls. Library compounds were measured for their ability to cause hERG channel blockage in the cell line, as reflected by a decrease in fluorescence intensity, in a concentration-dependent manner. […] AC50 values were determined from concentration-response data modeled with the standard Hill equation.
qHTS protocol for hERG-U2OS cellular assay
[Step] [Parameter] [Value] [Description]
1. Day 1: Replace medium in 70-80% confluent T225 flask with 2.5 mL of hERG-BacMam virus plus 12.5 mL of phosphate buffered saline (PBS) (corresponding roughly to a multiplicity of infection ratio of 100 virus particles/cell)
2. Incubation: 4 hrs @ room Temperature in Dark
3. Reagent; Remove virus; wash once with 25 ml DPBS
4. Reagent; 35 ml culture medium
5. Incubation; 37 °C overnight
6. Day2: Reagent; 3 uL; 2000 U2OS cells/well
7. Time; 4 hr; 37 °C incubation
8. Loading buffer; 1 uL; 0.7X;
9. Incubation: 1hr @ RT in Dark.
12. Time; 10min; 37 °C incubation
13. Read fluorescence Intensity on FDSS for 10 Sec with 1 sec interval
14. Reagent; 1 uL; stimulation buffer
15. Read fluorescence Intensity on FDSS for 2 min with 1 sec interval
16. Detection; Fluorescence Intensity; FDSS
% is scaled to controls: 0 for no effect and ±100 for the full control effect; potency is read from the fitted curve at half-maximal effect.

SMILES	Potency	activity change, negative = inhibition
C=Cc1c(C)c2cc3[nH]c(cc4nc(cc5nc(cc1[nH]2)C(C)=C5CCC(=O)O)C(CCC(=O)O)=C4C)c(C)c3C=C	inactive	–
CCCCCCCCCCCCCCCC(=O)NCCO	–	21.1% (inactive)
Nc1nc2c(ncn2CCC(CO)CO)c(=O)[nH]1	–	17.9% (inactive)
C[C@H](N)[C@H](O)c1cccc(O)c1	–	15.4% [at 20.6 µM] (inactive)
CC(=O)O[C@@]12CO[C@@H]1C[C@H](O)[C@@]1(C)C(=O)[C@H](O)C3=C(C)[C@@H](OC(=O)[C@H](O)[C@@H](NC(=O)OC(C)(C)C)c4ccccc4)C[C@@](O)([C@@H](OC(=O)c4ccccc4)[C@H]21)C3(C)C	–	-2.74% (inactive)
Cc1ccc2nc(N)[nH]c(=O)c2c1Sc1ccncc1	–	5.74% (inactive)
Cc1cc(CC(=O)O)n(C)c1C(=O)c1ccc(Cl)cc1	inactive	–
OCC(O)CN1CCN(c2ccccc2)CC1 (stereo not given)	–	7.86% (inactive)
CC1(C)OC(=O)NC1=O	–	-14.8% (inactive)
CCC(=O)Nc1ccc(O)cc1	–	2.27% (inactive)
CC(=O)CCC(=O)O	–	-7.88% (inactive)
C[C@]12CC[C@@H]3c4ccc(O)cc4CC[C@H]3[C@@H]1CCC2=O	–	-19.5% (inactive)
CCN(CC)C(C)CN1c2ccccc2Sc2ccccc21 (stereo not given)	7.94 µM (active)	–
CC(C)(C)NCC(O)COc1ccc(NC(=O)NC2CCCCC2)cc1 (stereo not given)	–	-19.7% (inactive)
CN1CCN(C2Cc3ccccc3Sc3ccc(Cl)cc32)CC1 (stereo not given)	1.12 µM (active)	–
Cn1c(=O)c2c(ncn2CC2OCCO2)n(C)c1=O	–	18.7% (inactive)
COc1cc(C)c(Cc2cnc(N)nc2N)cc1OC	–	9.29% (inactive)
C[C@]12C[C@H](O)[C@H]3[C@@H](CCC4=CC(=O)CC[C@@]43C)[C@@H]1CC[C@@H]2C(=O)CO	inactive	–
CC(C)NC[C@H](O)c1ccc(O)c(O)c1	inactive	–
Nc1ccc(S(=O)(=O)Nc2ccc(Cl)nn2)cc1	–	7.56% [at 20.6 µM] (inactive)

SMILES	Potency	activity change, negative = inhibition
COCCOC(=O)C1=C(C)NC(C)=C(C(=O)OC/C=C/c2ccccc2)C1c1cccc([N+](=O)[O-])c1 (stereo not given)	–	-29.6% (inactive)
CCOC(CN1CCN(CC(C)C(=O)c2ccccc2)CC1)c1ccccc1 (stereo not given)	12.6 µM (active)	–
CC(C)(C)C(=O)NCCCC(=O)O	–	3.24% (inactive)
Nc1cc(=O)[nH]c(N)n1	–	2.57% (inactive)
CO/N=C(\C(=O)N[C@@H]1C(=O)N2C(C(=O)O)=C(CSc3nc(=O)c(O)nn3C)CS[C@H]12)c1csc(N)n1	–	-1.22% (inactive)
O=c1[nH]cnc2c1ncn2[C@@H]1O[C@H](CO)[C@@H](O)[C@H]1O	–	0.539% (inactive)
Oc1cccc(O)c1	inactive	–
CC(CN(C)C)CN1c2ccccc2CCc2ccccc21 (stereo not given)	7.08 µM (active)	–
CC(=O)NC(Cc1ccccc1)C(=O)O (stereo not given)	–	5.64% (inactive)
COc1ccc2[nH]c(S(=O)Cc3ncc(C)c(OC)c3C)nc2n1 (stereo not given)	–	4.24% (inactive)
COC(=O)[C@H]1[C@H]2C[C@@H]3c4[nH]c5cc(OC)ccc5c4CCN3C[C@H]2C[C@@H](OC(=O)COc2ccc(OC)cc2)[C@@H]1OC	0.141 µM (active)	–
O=Cc1ccccc1C=O	–	0.111% (inactive)
COc1ccc2c(c1)C(=O)N(CCc1ccc(S(=O)(=O)NC(=O)NC3CCCCC3)cc1)C(=O)C2(C)C	–	8.77% [at 20.6 µM] (inactive)
NC(=O)c1ncn([C@@H]2O[C@H](CO)[C@@H](O)[C@H]2O)n1	inactive	–
O=C1Nc2ccc(Cl)cc2[C@@](C#CC2CC2)(C(F)(F)F)O1	–	-20.1% (inactive)
CSc1ccc2c(c1)C(N1CCN(C)CC1)Cc1ccccc1S2 (stereo not given)	2.24 µM (active)	–
NC(=O)N/N=C/c1ccc([N+](=O)[O-])o1	inactive	–
N=c1c[n+](N2CCOCC2)[n-]o1	–	-0.0317% (inactive)
CCCCN1CCCC[C@H]1C(=O)Nc1c(C)cccc1C	–	-15.2% (inactive)
N[C@@H](CSCCCO)C(=O)O	–	6.19% (inactive)
